The first assay deals with GEMIN6. Description: pooled miR-30 sensor sort-seq; sequence = guide strand. To be noted: shRNA.
TTATACTCATTCTTCTCACTGG came in with a sensor-assay potency score (higher = more potent) of 0.394. ATAATCTCATTAGAGCTGCTGC showed a sensor-assay potency score (higher = more potent) of -0.457. TTTGTAAATGTAATCTTGCCAT came in with a sensor-assay potency score (higher = more potent) of -0.539. TTCTCTCTTCCAGATCCTCTGG: the sensor-assay potency score (higher = more potent) is -0.645. TTGTAAATGTAATCTTGCCATT returned a sensor-assay potency score (higher = more potent) of -1.2.

In the case of TTAGGCTGTTCTTTCTCTCTTC, the sensor-assay potency score (higher = more potent) is -0.165.

The next assay has as its target GFPT2. The description is as above. To be noted: shRNA.
Sequence TTCGTGATTATTCCCATCGATC showed a sensor-assay potency score (higher = more potent) of -1.22. Take TTGTCTTTTAAAACTAACTCTA: the sensor-assay potency score (higher = more potent) is -0.437. Sequence ATCACTAGCAAGTTCAACCATC yielded a sensor-assay potency score (higher = more potent) of -0.789. Regarding TTTGTAAAGTTCTTCATCGAGA, the sensor-assay potency score (higher = more potent) is -0.0624. On the same count and under the same terms, with TTGGTTTCAAAATTCACCCGAC the figure was 0.408; with TTCTCCAGAGTGCACGTCCTGT, -0.972; with TTGACCAGCTGAATGTGTCTTT, 0.14. Sequence TTTCTTGACCAGCTGAATGTGT displayed a sensor-assay potency score (higher = more potent) of -0.609.

The sequence TTTAAAACTAACTCTAGTGTTG showed a sensor-assay potency score (higher = more potent) of -0.242. Regarding TAGTATTGAAAACTGATTCTGG, the sensor-assay potency score (higher = more potent) was 0.341.

For the sequence TTGACTTCGTGATTATTCCCAT, the sensor-assay potency score (higher = more potent) is -0.191.

In turn, TTTGTAGTGAAATTCGGTCTTC showed a sensor-assay potency score (higher = more potent) of 0.0421.

For the next assay, the target named is GGH. The assay is described as above. To be noted: shRNA.
As for ATACTGGATACTTATATCCTTC, the sensor-assay potency score (higher = more potent) is -0.969. Consider TAAGACATTGAAAAACTTCTTT, for which the sensor-assay potency score (higher = more potent) is -0.164.

Turning to TTGACCTCCAGTGAAGTTCAGC, the sensor-assay potency score (higher = more potent) is -0.539. TTTAACTTTTCATTCATTGTAA displayed a sensor-assay potency score (higher = more potent) of 0.207.

Sequence TTGAAAAACTTCTTTAACTTTT yielded a sensor-assay potency score (higher = more potent) of -0.924.

The sequence TATTTCATAGTCTTTCTCTGTA came in with a sensor-assay potency score (higher = more potent) of 0.438.

For TTTCTCTGTAAGATCCAGCCTT, the sensor-assay potency score (higher = more potent) was -0.286. TTCTCTGTAAGATCCAGCCTTA had a sensor-assay potency score (higher = more potent) of -0.166. With AAATTCTGGAACATTCTGCTGT, the sensor-assay potency score (higher = more potent) is 0.666. For TTAGCATAATCTGAGCGTCTGA, the sensor-assay potency score (higher = more potent) was -0.339. Sequence TGAACTGATAAATCAATGCTTT registered a sensor-assay potency score (higher = more potent) of -0.538. On to TTAATAAGCACTCTCCACTAAT, for which the sensor-assay potency score (higher = more potent) was -1.04.

The target in another assay is GH2. The description is as above. To be noted: shRNA.
For TCAAACTTGCTGTAGGACTGAT, the sensor-assay potency score (higher = more potent) came to 0.205. TAGGTTAGATTTCTGCTGCGTT yielded a sensor-assay potency score (higher = more potent) of 0.0139.

The sequence TTCTGCTGCGTTTTCACCCTGT yielded a sensor-assay potency score (higher = more potent) of 0.325. In the case of TATGCCAGCTGGTACAGGCGAC, the sensor-assay potency score (higher = more potent) was -1.2. On the same count and under the same terms, with TAGACTCTGAGAAGCAGAGGGA the figure was 0.323; with TAGACGTTGCTGTCCGAGGCGC, -0.468. The sequence TTGAGCAGTGCGTCATCGTTGT yielded a sensor-assay potency score (higher = more potent) of 0.36. With TTAAACTCCTGATAGGTGTCAT, the sensor-assay potency score (higher = more potent) was -0.0284. TAAACTCCTGATAGGTGTCATA: the sensor-assay potency score (higher = more potent) was -1.52. Sequence AAGGTGTTGGAATAGACTCTGA yielded a sensor-assay potency score (higher = more potent) of -0.802.

The values above are taken from the OligoGym collection.
Note: reference of the scale not given here.
